# Results: PubChem BioAssay (Tox21)
# Inconclusive results are not listed. Activity calls are given as the source filed them. Calls follow the shape of the full dose curve.
# Target: Muscarinic acetylcholine receptor M1 (Homo sapiens) (UniProt P11229)
# Assay: Cholinergic receptor muscarinic 1 (CHRM1) small molecule antagonists, cell-based qHTS assay (AID 1963588); also: nearly all actives have a fitted effect of over 40% in size
# Details: CHRM1-CHO antagonist mode, calcium flux fluorescence; series mostly up to 61.5 µM; activity, negative = inhibition: at the top concentration
# Method in brief: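 CHRM1-CHO calcium-flux assay, antagonist mode. Cells were seeded 18 h, dye-loaded 1 h at 37 C and given compound for 5 min at RT, then acetylcholine was added at 50nM. FDSS fluorescence was read 3 min; 15 concentrations, three runs.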
# % is scaled to controls: 0 for no effect and ±100 for the full control effect.
# Muscarinic acetylcholine receptor M1 (Homo sapiens), sequence (P11229 whole entry, looked up): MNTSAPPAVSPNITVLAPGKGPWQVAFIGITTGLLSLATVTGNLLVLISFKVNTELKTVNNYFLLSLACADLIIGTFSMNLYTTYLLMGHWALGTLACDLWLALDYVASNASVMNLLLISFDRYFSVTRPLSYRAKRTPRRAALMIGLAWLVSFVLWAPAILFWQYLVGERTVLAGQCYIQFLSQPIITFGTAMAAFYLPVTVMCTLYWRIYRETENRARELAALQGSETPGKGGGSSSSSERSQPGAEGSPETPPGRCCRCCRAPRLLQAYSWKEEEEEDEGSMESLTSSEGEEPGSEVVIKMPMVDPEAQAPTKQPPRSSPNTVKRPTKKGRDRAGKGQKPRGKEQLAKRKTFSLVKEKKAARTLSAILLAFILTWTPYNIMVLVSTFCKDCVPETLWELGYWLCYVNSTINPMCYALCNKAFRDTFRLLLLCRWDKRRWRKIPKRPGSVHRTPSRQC
row,Compound,"activity, negative = inhibition"
1,c1cc2c3c(c1)ccc1cccc(c13)C2,3.81% (inactive)
2,CCOC(=O)N1CCC(Nc2ccc(Cl)cc2N)CC1,-32.2% [at 28.3 µM] (inactive)
3,CCCCCC(=O)OCCc1ccccc1,-3.24% (inactive)
4,COc1cc(C(C)C)ccc1C,8.74% [at 12.6 µM] (inactive)
5,CCCCCCCCCCOCC(O)CN (stereo not given),-1.54% [at 28.3 µM] (inactive)
6,CC(C)(Oc1ccc(Cl)cc1)C(=O)OCCCOC(=O)C(C)(C)Oc1ccc(Cl)cc1,12.1% [at 28.3 µM] (inactive)
7,CCCCCCCC(=O)Oc1c(Br)cc(C#N)cc1Br,3.04% (inactive)
8,O=C(C(Cl)Cl)N1CCOC12CCCCC2,-16.7% (inactive)
9,COc1ccc(-c2coc3cc(O)ccc3c2=O)cc1,-2.08% (inactive)
10,COc1ccc2nc(SCc3ncc(C)c(OC)c3C)[nH]c2c1,17.4% [at 28.3 µM] (inactive)
11,O=S(=O)(O)c1ccc(Cl)cc1,-5.36% (inactive)
12,CC(C)OC(=O)C(C)N(C(=O)c1ccccc1)c1ccc(F)c(Cl)c1 (stereo not given),-24.3% (inactive)
13,CCOC(=O)c1c(N)sc2c1CCN(Cc1ccccc1)C2,10.9% [at 28.3 µM] (inactive)
14,CN(C)CCCCl,-6.62% (inactive)
15,CCCCNc1c(C(=O)OCC)c(C)nc2c1cnn2CC,-6.64% [at 28.3 µM] (inactive)
16,C=C(C)C(=O)OC1CC(C)CC(C)(C)C1 (stereo not given),12.8% (inactive)
17,Nc1cc(C(=O)O)ccc1Cl,20% (inactive)
18,O=C(NC1CCN(CCc2c[nH]c3ccccc23)CC1)c1ccccc1,-14.9% [at 28.3 µM] (inactive)
19,O=C(O)CCCc1c[nH]c2ccccc12,-14.2% (inactive)
20,NC(CO)C(=O)NNCc1ccc(O)c(O)c1O (stereo not given),-14.5% [at 28.3 µM] (inactive)

row,Compound,"activity, negative = inhibition"
1,CCN(CC)c1cccc(C)c1,-2.11% (inactive)
2,CCCC(C)c1ccccc1O (stereo not given),8.38% (inactive)
3,CCO[Si](C)(CCCOCC1CO1)OCC (stereo not given),6.45% (inactive)
4,O=C(O)c1cn(C2CC2)c2cc(Cl)c(F)cc2c1=O,12.1% [at 28.3 µM] (inactive)
5,CCCC(=O)O[C@]1(C(=O)CC)CC[C@H]2[C@@H]3CCC4=CC(=O)CC[C@]4(C)[C@H]3[C@@H](O)C[C@@]21C,8.67% [at 28.3 µM] (inactive)
6,CCC(=O)Oc1ccc2c(c1)CC[C@@H]1[C@@H]2CC[C@@]2(C)[C@H]1C[C@@H](OC(=O)CC)[C@@H]2OC(=O)CC,9.61% [at 28.3 µM] (inactive)
7,C[C@H](O)C(=O)Nc1c(I)c(C(=O)NC(CO)CO)c(I)c(C(=O)NC(CO)CO)c1I,-9.01% [at 28.3 µM] (inactive)
8,CC1(C)CCC(C)(C)c2cc(NC(=O)c3ccc(C(=O)O)cc3)ccc21,2.45% [at 28.3 µM] (inactive)
9,O=C=NCc1cccc(CN=C=O)c1,-10.9% [at 12.6 µM] (inactive)
10,CCCCC(=O)O[C@]1(C(=O)CO)CC[C@H]2[C@@H]3CCC4=CC(=O)CC[C@]4(C)[C@H]3[C@@H](O)C[C@@]21C,1.65% [at 28.3 µM] (inactive)
11,CC[C@H](NC(C)C)[C@H](O)c1ccc(O)c2[nH]c(=O)ccc12,15.9% [at 28.3 µM] (inactive)
12,O=[N+]([O-])c1ccc(CO)cc1,-25.6% (inactive)
13,CCN(CC)c1ccc(C=O)cc1,-3.04% (inactive)
14,O=c1[nH]c(=O)n([C@H]2O[C@H](CO)[C@@H](O)[C@@H]2O)cc1/C=C\Br,1.34% [at 28.3 µM] (inactive)
15,O=C(O)c1cc(O)c2c(c1)C(=O)c1cccc(O)c1C2=O,0.562% (inactive)
16,CC(=O)Nc1ccc(N)cc1,1.57% (inactive)
17,Nc1ccccc1O,11.1% (inactive)
18,CCCCCCCCCC=O,0.518% (inactive)
19,CN1CCN(c2c(F)cc3c(=O)c(C(=O)O)cn4c3c2OCN4C)CC1,-0.388% [at 12.6 µM] (inactive)
20,COc1ccc2sc(C(=O)Nc3nnn[nH]3)c(OC(C)C)c2c1,-0.199% (inactive)
